In the library only some 1.4% were active in any assay of this set; here they are far more common.
GLD-1 TGE inh – GLD-1/TGE RNA complex disruptors, primary screen, biochemical, fluorescence polarization; purified GLD-1 + fluorescein TGE RNA; inhibition, % at 5.96 µM; 320,000 tested, 0.44% active;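 active means percent inhibition above a per-plate cutoff, the plate mean of test compounds plus 3 SD, cut at about 30% in these data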
MEX-5 binding – MEX-5 zinc finger RNA-binding disruptors – biochemical, C. elegans, fluorescence polarization, MLPCN library, primary screen; Zinc finger protein mex-5 (Caenorhabditis elegans), Q9XUB2; MEX-5/FITC-TCR2 RNA binding; stronger effect = lower value; activity score (negative = inhibition of binding), % at 10 µM; 300,000 tested, 0.38% active; AID 1832, 2009;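 active means inhibition past about -25% in most replicates, and total fluorescence under double the plate's negative control median, limit read from the data; inconclusive means replicates evenly split on the limit, or fluorescence at least double controls; inactive means too little inhibition in most replicates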
MCL1 BIM primary – inhibitors of MCL1 binding to BIM-BH3, primary screen, biochemical, fluorescence polarization. 320,000 tested, 0.68% active. inhibition, % at 10.9 µM. GST-MCL1 / FITC-Bim-BH3 fluorescence polarization. AID 2057, 2009;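 active means inhibition above the mean inhibition of all tested compounds plus 3 SD, set per campaign, cut at about 40% in these data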;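 further: higher means more loss of mP so more displacement of Bim peptide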
BCLXL inh – inhibitors of human Bcl-xL, primary screen, biochemical, fluorescence polarization, HTS; inhibition, % at 10.9 µM; 320,000 tested, 0.7% active; GST-Bcl-xL / FITC-Bim BH3 peptide fluorescence polarization; AID 2129, 2009;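 active means inhibition above the mean of all tested compounds plus 3 SD, cutoff set per campaign, cut at about 30% in these data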;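 further: inhibitors lower millipolarization by displacing the labeled peptide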
E coli Lon inh – inhibitors of E. coli Lon protease, primary screen, biochemical, fluorescence polarization | inhibition, % at 7.94 µM | 360,000 tested, 0.42% active | purified E. coli Lon protease | P0A9M0; in the data active means inhibition above about 13%, passing the limit was not always enough
Bcl-xL conf – Bcl-xL inhibitors blocking Bim BH3 binding, confirmation, counter-screen for MCL1 inhibitor project, biochemical, fluorescence polarization; AID 2166, 2009; inhibition, % at 10.9 µM; 1,700 tested, 54% active; shares compounds with MCL1 BIM primary; GST-Bcl-xL / FITC-Bim BH3 peptide FP binding;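 active means inhibition above a cutoff equal to the mean inhibition of all tested compounds plus 3 SD, cut at about 30% in these data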
MCL1 inh confirm – inhibitors of MCL1 binding to BIM-BH3, confirmation, biochemical, fluorescence polarization, triplicate. shares compounds with MCL1 BIM primary. GST-MCL1 / FITC-Bim-BH3 fluorescence polarization. inhibition, % at 10.9 µM. 1,700 tested, 61% active. AID 2168, 2009;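 active means inhibition above the average of all tested compounds plus 3 SD, cut at about 40% in these data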
Hits are given with their value.

`Cc1cc(=O)oc2c3c4c(cc12)OCCN4CCC3` gave GLD-1 TGE inh inactive, MEX-5 binding inactive, MCL1 BIM primary 64, BCLXL inh 60, E coli Lon inh inactive, Bcl-xL conf 47 and MCL1 inh confirm 41.
Screening C=CCNc1ncnc2c1ncn2[C@H]1CN(CCN2CCOCC2)C[C@@H](CO)O1 returned E coli Lon inh inactive.
Screening c1coc(CNc2c3c(nc4ccccc24)CCC3)c1 returned GLD-1 TGE inh inactive, MEX-5 binding inactive, MCL1 BIM primary 62.1, BCLXL inh 65.0, E coli Lon inh inactive, Bcl-xL conf inactive and MCL1 inh confirm inactive.
For CCN(C(=O)CSc1nnc(SC)s1)c1c(N)n(Cc2ccccc2)c(=O)[nH]c1=O the results were GLD-1 TGE inh 59, MCL1 BIM primary 93, BCLXL inh 84, E coli Lon inh inactive, Bcl-xL conf inactive and MCL1 inh confirm inactive.
Screening C[C@H](O)[C@@H]1C(=O)N2CCc3c([nH]c4ccccc34)[C@@H]2C[C@@H]1N(C)C(=O)c1ccco1 returned E coli Lon inh inactive.
COc1cc(N=Nc2ccccc2C(=O)O)ccc1O was read as GLD-1 TGE inh inactive, MEX-5 binding inactive, MCL1 BIM primary inactive, BCLXL inh inactive and E coli Lon inh inactive.
Screening O=C(CN1CCSC1=O)N1CCN(S(=O)(=O)c2ccccc2)CC1 returned GLD-1 TGE inh inactive, MCL1 BIM primary 55, BCLXL inh inactive, E coli Lon inh inactive, Bcl-xL conf inactive and MCL1 inh confirm inactive.
O=C(NCCc1ccccc1)c1ccc2nc(-c3ccco3)c(-c3ccco3)nc2c1 was read as GLD-1 TGE inh inactive, MEX-5 binding inactive, MCL1 BIM primary 40, BCLXL inh inactive, E coli Lon inh inactive, Bcl-xL conf 42 and MCL1 inh confirm 75.
`Oc1ccc(/C=N/Nc2cc(N3CCCC3)nc(N3CCCC3)n2)cc1O` gave GLD-1 TGE inh inactive, MEX-5 binding inactive, MCL1 BIM primary 48, BCLXL inh inactive, E coli Lon inh inactive, Bcl-xL conf inactive and MCL1 inh confirm inactive.
Screening COc1cccc(CNc2nc3cc(C(C)=C(C)C)sc3c(=O)n2C)c1 returned E coli Lon inh inactive.
CC(C)OCCCn1c(=N)c(C(N)=S)cc2c(=O)n3ccccc3nc21 was read as GLD-1 TGE inh inactive, MEX-5 binding inactive, MCL1 BIM primary 82, BCLXL inh 83, E coli Lon inh inactive, Bcl-xL conf 70 and MCL1 inh confirm 86.
`N#Cc1c(N)[nH]c2ccc(Sc3ccccc3)cc12` gave E coli Lon inh inactive.
`COc1ccc(S(=O)(=O)c2c(N)n(Cc3ccco3)c3nc4ccccc4nc23)cc1` gave GLD-1 TGE inh 117, MEX-5 binding inactive, MCL1 BIM primary 105, BCLXL inh 101, E coli Lon inh inactive, Bcl-xL conf inactive and MCL1 inh confirm inactive.
Screening CCSc1nc2sc3c(c2c(=O)[nH]1)CC(C)(CC)OC3 (stereo unspecified) returned GLD-1 TGE inh inactive, MEX-5 binding inactive, MCL1 BIM primary inactive, BCLXL inh inactive and E coli Lon inh inactive.
`CCOC(=O)c1cc2c(ccn2C)n1CC(=O)N1CCCC(C)C1` (stereo unspecified) gave GLD-1 TGE inh inactive, MEX-5 binding inactive, MCL1 BIM primary inactive, BCLXL inh inactive and E coli Lon inh inactive.
Screening O=[N+]([O-])/C(C(Cl)=C(Cl)Cl)=C(\Nc1ccc(F)cc1)n1cncn1 returned GLD-1 TGE inh inactive, MEX-5 binding inactive, MCL1 BIM primary inactive and BCLXL inh inactive.
For C[C@H](NC(=O)C1CC(=O)N(c2ccc3c(c2)OCO3)C1)C(=O)NC1CCCC1 (stereo partly specified) the results were GLD-1 TGE inh inactive, MEX-5 binding inactive, MCL1 BIM primary inactive, BCLXL inh inactive and E coli Lon inh inactive.
Screening COc1cc(C2C3CN(C)CC=C3C(C#N)=C(N)C2(C#N)C#N)ccc1OC(C)C (stereo unspecified) returned GLD-1 TGE inh inactive, MEX-5 binding -30, MCL1 BIM primary 66, BCLXL inh 60, E coli Lon inh inactive, Bcl-xL conf inactive and MCL1 inh confirm inactive.
For O=C(O)c1ccc(-n2cccc2/C=C2/SC(=O)N(CC(=O)N3CCCC3)C2=O)cc1 the results were GLD-1 TGE inh inactive, MEX-5 binding inactive, MCL1 BIM primary 54.6, BCLXL inh inactive, E coli Lon inh inactive, Bcl-xL conf inactive and MCL1 inh confirm 49.9.
Screening O=C(NCc1ccccc1Cl)[C@H]1CCCN1C(=O)[C@H]1CCCN1C(=O)c1ccccc1 returned E coli Lon inh inactive.
`Oc1ccc(/C=N\Nc2cc(N3CCOCC3)nc(N3CCOCC3)n2)c(O)c1` gave GLD-1 TGE inh inactive, MEX-5 binding inactive, MCL1 BIM primary inactive, BCLXL inh inactive and E coli Lon inh inactive.
Screening CCCCNC(=O)C1(C)CCN1C(=O)c1cccc(OC(F)(F)F)c1 (stereo unspecified) returned E coli Lon inh inactive.
Screening Cc1c(N)cccc1N returned GLD-1 TGE inh inactive, MCL1 BIM primary 52, BCLXL inh 69, E coli Lon inh inactive, Bcl-xL conf inactive and MCL1 inh confirm inactive.
Screening Cc1ccc(CSc2ccc(C(=O)N3CCOCC3)cc2[N+](=O)[O-])cc1 returned GLD-1 TGE inh inactive, MEX-5 binding inactive, MCL1 BIM primary 49, BCLXL inh inactive, E coli Lon inh inactive, Bcl-xL conf inactive and MCL1 inh confirm inactive.
For C/C=C/c1cccc(-c2nc(C(=O)N3CCOCC3)cc3c2[C@H](CCO)N(C(=O)NC(C)C)C3)c1 the results were E coli Lon inh inactive.
For CC1(C(=O)O)CCCN1C(=O)c1cccc2ccccc12 (stereo unspecified) the results were E coli Lon inh inactive.
For CC(C)(C)OC(=O)N1CC=C2C(C#N)=C(N)C(C#N)(C#N)[C@H](c3cccnc3)[C@H]2C1 the results were GLD-1 TGE inh 37, MEX-5 binding -28, MCL1 BIM primary 67, BCLXL inh 53, E coli Lon inh inactive, Bcl-xL conf 45 and MCL1 inh confirm 47.
